{
  "source": "PubChem BioAssay (NCI)",
  "note": "This is part of a sample that, as a whole, favours compounds with a hit. Of some 83,000 tested, about 20% had one in any assay.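 Method: cells in 96-well plates; compound added at one concentration; 48 h incubation; percent growth measured; values under 10 scored active.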 Unmarked numbers belong to inactive results. The source made the active and inactive calls.",
  "data": [
    {"tested_on": "HS 578T breast", "assay": "NCI-60 one-dose screen, 48 h (100 = growth as untreated, 0 = no growth, -100 = all killed)", "settings": "10 µM unless noted", "values": [
      {"smiles": "CC(C)CCC[C@@H](C)[C@H]1CC[C@H]2[C@@H]3CC=C4c5sc(Nc6cc(C(F)(F)F)cc(C(F)(F)F)c6)nc5CC[C@]4(C)[C@H]3CC[C@]12C", "growth": "102%"},
      {"smiles": "N#CC1=C(N)Oc2c(sc3c(F)cccc23)C1c1ccc([N+](=O)[O-])cc1", "note": "(stereo not drawn)", "growth": "-26.1% (active)"},
      {"smiles": "c1ccc(-c2c(-c3ccccc3)[n+](Cc3ccc4ccccc4c3)cn2Cc2ccc3ccccc3c2)cc1", "growth": "-27.8% (active)"},
      {"smiles": "O=C(CSc1nnnn1-c1ccccc1)Nc1ccc(Oc2ccccc2)cc1", "growth": "99.2%"},
      {"smiles": "Cc1ccc2c(c1)nc(C)n2-c1ncnc2c1CC(C)c1cc(O)ccc1N2C", "note": "(stereo not drawn)", "growth": "34.7%"},
      {"smiles": "Fc1ccc2[nH]cc(-c3nc(-c4c[nH]c5c(Cl)nccc45)cs3)c2c1", "growth": "39%"},
      {"smiles": "COc1ccc(Oc2ccc(/C=C/C(=O)c3ccc(OC)c(OC)c3)cc2)cc1", "growth": "88.2%"},
      {"smiles": "CCCCC#Cc1c(I)n(C2OC(CO[Si](C)(C)C(C)(C)C)C3OC(C)(C)OC32)c(=O)n(C(=O)c2ccccc2)c1=O", "note": "(stereo not drawn)", "growth": "12%"},
      {"smiles": "O=C(N/N=C/c1ccc(Cl)cc1)c1ccc(NC(=O)c2ccccn2)cc1", "growth": "53.9%"},
      {"smiles": "COc1cc(-c2cc(-c3ccc(Nc4nc(Nc5ccc(Cl)cc5)nc(Nc5ccc(Cl)cc5)n4)cc3)no2)cc(OC)c1OC", "growth": "62.9%"},
      {"smiles": "NCCCNc1nc2ccccc2c2c(=O)c3cc(Cl)ccc3sc12", "growth": "43%"},
      {"smiles": "Cc1ccc(OCCOCCOCCOCCOCCOc2ccc(C)n(O)c2=S)c(=S)n1O", "growth": "45.8%"},
      {"smiles": "CC1(C)CC(=O)C2=C(C1)C(c1ccc(Cl)cc1)n1ncc(C#N)c1N2", "note": "(stereo not drawn)", "growth": "98.1%"},
      {"smiles": "CN(C)/C(N)=N/N=C(\\c1ccccc1)c1ccccn1", "growth": "97.8%"},
      {"smiles": "c1ccc(Nc2nc3c(s2)CCc2c[nH]cc2-3)nc1", "growth": "96%"},
      {"smiles": "COc1cc2c(cc1OCCCN1CCN(C(=S)SCCC(C#N)(c3ccccc3)c3ccccc3)CC1)N=C[C@@H]1CCCN1C2=O", "growth": "-54.4% (active)"},
      {"smiles": "O=C(NCCCCCCNC(=O)OCc1ccc2c(Cl)cc(Cl)c(O)c2n1)OCc1ccc2c(Cl)cc(Cl)c(O)c2n1", "growth": "-15.1% (active)"},
      {"smiles": "O=C(/C=C/c1ccccc1)N(C1CCCCC1)C1CCCCC1", "growth": "90.8%"},
      {"smiles": "C=CCn1cc(-c2nc3ccccc3s2)c2cc(-c3ccc4c5c(cccc35)C(=O)N(CCO)C4=O)ccc21", "growth": "104%"},
      {"smiles": "COc1cc(/C=C/C(=O)c2cccc(-n3cc(-c4ccc(Cl)cc4)[nH]c3=O)c2)ccc1O", "growth": "76.5%"},
      {"smiles": "O=C1Nc2ccc(Cl)cc2/C1=C/c1ccc[nH]1", "growth": "114%"},
      {"smiles": "Cn1c2ccccc2c2c3c(c4c5cc(Br)ccc5n(C)c4c21)C(=O)N(O)C3=O", "growth": "61.9%"},
      {"smiles": "O=S(=O)(NCCNc1nccc(-c2c(-c3ccc(F)c(O)c3)nc3sccn23)n1)c1ccc(Cl)cc1", "growth": "31.4%"},
      {"smiles": "Cc1ccc(OCCOCCOCCOc2ccc(C)n(O)c2=S)c(=S)n1O", "growth": "56.3%"},
      {"smiles": "C[C@@H]1NC(=O)[C@H](Cc2ccccc2)N(Cc2cccnc2)C1=O", "growth": "94.3%"},
      {"smiles": "C=CC(CC(c1ccccc1)(c1ccccc1)c1ccccc1)N(CC)CC", "note": "(stereo not drawn)", "growth": "82.1%"}
    ]},
    {"tested_on": "NCI/ADR-RES ovarian", "assay": "NCI-60 one-dose screen, 48 h (100 = growth as untreated, 0 = no growth, -100 = all killed)", "settings": "10 µM unless noted", "values": [
      {"smiles": "COc1ccc(/C=N/NC(=O)Cn2c(-c3ccc(S(C)(=O)=O)cc3)nc3ccccc32)cc1", "growth": "104%"},
      {"smiles": "CN(C)CCCn1c2c(c3ccncc3c1=O)C(=O)c1ccccc1-2", "growth": "-23.5% (active)"},
      {"smiles": "OC1(c2ccccc2)c2ccccc2N(c2ccccc2)c2ccc(Cl)cc21", "note": "(stereo not drawn)", "growth": "14.8%"},
      {"smiles": "CC1(/C=C/c2ccc(-c3ccccc3)cc2)CCn2cnc3ncnc(c32)N1O", "note": "(stereo not drawn)", "growth": "3.15% (active)"},
      {"smiles": "N#C/C(=C\\c1ccc(-c2cccc(Cl)c2)o1)C(=O)Nc1ncc(Cc2ccc(Cl)cc2)s1", "growth": "54.6%"},
      {"smiles": "O=S(O)c1cc(Cl)cc(Cl)c1OCc1ccccc1", "growth": "103%"},
      {"smiles": "O=C(C1=Cc2cc3ccccc3n2Cc2cnnn21)c1ccc(F)cc1", "growth": "101%"},
      {"smiles": "C[N+]1=C(/C=C/c2ccccc2Cl)C(C)(C)c2ccccc21", "growth": "101%"},
      {"smiles": "CSc1ccc(N2C(=N)C(=S)N(c3ccc(C)cc3)C2=O)cc1", "growth": "106%"},
      {"smiles": "CC(C)CCC[C@@H](C)[C@H]1CC[C@H]2[C@@H]3CC=C4c5sc(Nc6cc(C(F)(F)F)cc(C(F)(F)F)c6)nc5CC[C@]4(C)[C@H]3CC[C@]12C", "growth": "102%"},
      {"smiles": "COc1cc(-c2cc(-c3ccc(Nc4nc(Nc5ccc(Cl)cc5)nc(Nc5ccc(Cl)cc5)n4)cc3)no2)cc(OC)c1OC", "growth": "80.4%"},
      {"smiles": "NCCCNc1nc2ccccc2c2c(=O)c3cc(Cl)ccc3sc12", "growth": "-4.11% (active)"},
      {"smiles": "Cc1ccc(OCCOCCOCCOCCOCCOc2ccc(C)n(O)c2=S)c(=S)n1O", "growth": "1.54% (active)"},
      {"smiles": "CC1(C)CC(=O)C2=C(C1)C(c1ccc(Cl)cc1)n1ncc(C#N)c1N2", "note": "(stereo not drawn)", "growth": "106%"},
      {"smiles": "CN(C)/C(N)=N/N=C(\\c1ccccc1)c1ccccn1", "growth": "98.3%"},
      {"smiles": "C=CCn1cc(-c2nc3ccccc3s2)c2cc(-c3ccc4c5c(cccc35)C(=O)N(CCO)C4=O)ccc21", "growth": "98.3%"},
      {"smiles": "COc1cc(/C=C/C(=O)c2cccc(-n3cc(-c4ccc(Cl)cc4)[nH]c3=O)c2)ccc1O", "growth": "35.4%"},
      {"smiles": "O=C1Nc2ccc(Cl)cc2/C1=C/c1ccc[nH]1", "growth": "112%"},
      {"smiles": "O=S(=O)(NCCNc1nccc(-c2c(-c3ccc(F)c(O)c3)nc3sccn23)n1)c1ccc(Cl)cc1", "growth": "28.5%"},
      {"smiles": "Cc1ccc(OCCOCCOCCOc2ccc(C)n(O)c2=S)c(=S)n1O", "growth": "16.4%"},
      {"smiles": "C[C@@H]1NC(=O)[C@H](Cc2ccccc2)N(Cc2cccnc2)C1=O", "growth": "104%"},
      {"smiles": "C=CC(CC(c1ccccc1)(c1ccccc1)c1ccccc1)N(CC)CC", "note": "(stereo not drawn)", "growth": "66.1%"}
    ]}
  ]
}
